Measurements as given in PubChem BioAssay.
For part of these data: Potency and affinity values are given separately. Calls of active or inactive are those of the source.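 The calls were made as follows, unless noted: active = hit in primary screen, with calcium signal over 5 SD above buffer well mean in both duplicates; inactive = the rest.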

Experiments:
[1] = tested on: TRPC4 beta (transient receptor potential cation channel C4), mouse; experiment: TRPC4 cation channel opening, retest – cell-based, Fluo4 calcium, HEK293 TRPC4beta/mu-opioid, duplicates, 10 µM, confirmation (AID 2426;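 active = fluorescence ratio normalized to control raised more than 50% in primary screen plus both repeat runs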;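 as to activation: percent rise of integrated ratio over buffer wells lacking compound which define 0%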); conditions: Fluo4 calcium fluorescence, at 10 µM; active compounds read high
[2] = tested on: transient receptor potential cation channel C4 beta (TRPC4), mouse; experiment: TRPC4 cation channel opening, second retest – cell-based, second round, Fluo4, HEK293 TRPC4beta/mu-opioid, 1 µM, confirmation (AID 2461;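 active = primary screen active and over 50% activation in each of two duplicate runs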); conditions: Fluo4 calcium fluorescence, at 1 µM; active compounds read high
[3] = tested on: TRPC4 (transient receptor potential cation channel C4 beta), mouse; experiment: potentiation of DAMGO EC20 TRPC4 response – cell-based, second round, Fluo-4, HEK293 TRPC4beta/mu-opioid, 1 µM, confirmation (AID 2554;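 active = primary screen hit whose fluorescence ratio, in both repeats, exceeds the weak agonist control mean by 3 SD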); conditions: DAMGO EC20, Fluo-4 calcium flux, at 1 µM; active compounds read high
[4] = tested on: TRPC4 beta (transient receptor potential cation channel C4), mouse; experiment: potentiation of DAMGO EC20 TRPC4 response – cell-based, Fluo-4, HEK293 TRPC4beta/mu-opioid, confirmation (AID 2555;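 active = primary screen hit whose calcium fluorescence ratio, in both repeats, exceeds the weak agonist control mean by 3 SD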); conditions: DAMGO EC20, Fluo-4 calcium flux, at 10 µM; active compounds read high
[5] = biological target: Short transient receptor potential channel 4 (Mus musculus) (UniProt Q9QUQ5); experiment: blockers of DAMGO-evoked TRPC4 calcium flux – cell-based, Fluo4, HEK293 TRPC4beta/mu-opioid, confirmation (AID 2636;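 active = calcium signal cut by more than 3 SD below the full-agonist control yet still positive, in both repeats and the earlier primary screen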); conditions: at 10 µM; active compounds read high
[6] = biological target: Short transient receptor potential channel 4 (Mus musculus) (UniProt Q9QUQ5); experiment: blockers of DAMGO-evoked TRPC4 calcium flux – cell-based, second round, Fluo4, HEK293 TRPC4beta/mu-opioid, 1 µM, confirmation (AID 2637;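 active = calcium signal ratio cut to more than 3 SD under the fully stimulated control mean yet still positive, in both repeats and the primary screen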;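 as to inhibition: percent of integrated ratio relative to wells lacking test compound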); conditions: at 1 µM; active compounds read high
[7] = biological target: Short transient receptor potential channel 4 (Mus musculus) (UniProt Q9QUQ5); experiment: potentiation of DAMGO-evoked TRPC4 calcium signal – cell-based, HEK293 TRPC4/mu-opioid, Fluo-4 calcium, EC20 DAMGO, dose response (AID 434941;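 active = earlier screen potentiator hit that boosts the TRPC4 ion channel at some dose, with a dose response; inactive = no potentiation, no dose response, or not a prior hit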;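 also: calcium entry triggered by an EC20 dose of DAMGO at the co-expressed mu-opioid receptor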)
[8] = biological target: Short transient receptor potential channel 6 (Mus musculus) (UniProt Q61143); experiment: TRPC6 blockade by TRPC4 inhibitor hits – cell-based, HEK293, membrane potential dye, duplicate, selectivity assay for TRPC4 inhibitor project, confirmation (AID 434948;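 active = active in primary screen and both duplicates, each dropping signal beyond three positive-control SD with fluorescence still positive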); conditions: HEK293 TRPC6, membrane potential dye fluorescence, at 10 µM, stimulated with maximal-effect acetylcholine; active compounds read high
[9] = biological target: Short transient receptor potential channel 6 (Mus musculus) (UniProt Q61143); experiment: TRPC6 opening by TRPC4 activator hits – cell-based, HEK293, membrane potential dye, duplicate, selectivity assay for TRPC4 activator project, confirmation (AID 434950;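 active = membrane potential signal rise above negative control mean plus 3 SD in both duplicates, also active in the earlier TRPC4 screen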;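 as to activation: 0% = buffer only wells and 100% = acetylcholine maximal-effect wells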); conditions: HEK293 TRPC6, membrane potential fluorescence, at 10 µM; activation: active compounds read high; outcome: activation
[10] = biological target: Short transient receptor potential channel 6 (Mus musculus) (UniProt Q61143); experiment: positive modulators of mouse TRPC6 channel – HEK293 cells, membrane potential dye, duplicate, selectivity assay for TRPC4 potentiator project, confirmation (AID 434952;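 active = compound raising the membrane signal above positive-control mean plus 3 SD in both repeats, and a primary screen hit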); conditions: HEK293 TRPC6, membrane potential dye fluorescence, at 10 µM, maximal acetylcholine added after compound; active compounds read high
[11] = biological target: Short transient receptor potential channel 4 (Mus musculus) (UniProt Q9QUQ5); experiment: calcium flux activators in TRPC4/5HT1a cells, counter-screen for TRPC4 activator project, cell-based, second counter screen, HEK293 TRPC4/5HT1a, Fluo-4 (AID 434977;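 active = calcium signal rise above buffer-control mean plus 5 SD in both duplicates, and also a hit in the primary screen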;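 as to activation: plate controls were assay buffer for no effect and maximal serotonin response for full effect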); conditions: Fluo-4 calcium flux, at 10 µM; active compounds read high
[12] = serotonin-gated TRPC4 signal block – cell-based, second counter screen, HEK293 TRPC4/5HT1a, Fluo-4, counter-screen for TRPC4 inhibitor project, confirmation (AID 434978;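 active = primary screen active whose calcium signal fell more than 3 SD beyond the full-serotonin control mean in both duplicate plates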;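 as to outcome: serotonin given first at submaximal then at maximal dose after compound preincubation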); conditions: Fluo-4 calcium flux, at 10 µM, serotonin added to trigger calcium flux; active compounds read high
[13] = tested on: TRPC4 (mouse), co-expressed with 5HT1a in HEK293; experiment: enhancement of serotonin-evoked TRPC4 response – cell-based, second counter screen, HEK293 TRPC4/5HT1a, Fluo-4, counter-screen for TRPC4 potentiator project, confirmation (AID 434979;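 active = signal rise over 3 SD above mean of control wells given weak agonist, in both repeats and first screen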); conditions: Fluo-4 calcium flux, at 10 µM, serotonin added at its EC20 dose; active compounds read high
[14] = nonspecific calcium rise without TRPC4 – cell-based, HEK293 mu-opioid receptor line, counter-screen for TRPC4 activator project, confirmation (AID 449723); conditions: HEK293 mu-opioid cells, Fluo-4 calcium fluorescence, at 10 µM; active compounds read high;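 also: counter screen cells carry the mu-opioid receptor alone and lack TRPC4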
[15] = nonspecific potentiation of DAMGO calcium response – cell-based, HEK293 mu-opioid receptor line, counter-screen for TRPC4 allosteric potentiator project, confirmation (AID 449724;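 active = calcium signal rise more than 3 SD above the low-dose agonist control mean, in both duplicate plates and the primary screen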); conditions: HEK293 mu-opioid receptor cells, Fluo-4 calcium flux, at 10 µM, compound added before EC20 DAMGO stimulus; active compounds read high

Sequence of Short transient receptor potential channel 4 (Mus musculus) (Q9QUQ5 whole entry, looked up): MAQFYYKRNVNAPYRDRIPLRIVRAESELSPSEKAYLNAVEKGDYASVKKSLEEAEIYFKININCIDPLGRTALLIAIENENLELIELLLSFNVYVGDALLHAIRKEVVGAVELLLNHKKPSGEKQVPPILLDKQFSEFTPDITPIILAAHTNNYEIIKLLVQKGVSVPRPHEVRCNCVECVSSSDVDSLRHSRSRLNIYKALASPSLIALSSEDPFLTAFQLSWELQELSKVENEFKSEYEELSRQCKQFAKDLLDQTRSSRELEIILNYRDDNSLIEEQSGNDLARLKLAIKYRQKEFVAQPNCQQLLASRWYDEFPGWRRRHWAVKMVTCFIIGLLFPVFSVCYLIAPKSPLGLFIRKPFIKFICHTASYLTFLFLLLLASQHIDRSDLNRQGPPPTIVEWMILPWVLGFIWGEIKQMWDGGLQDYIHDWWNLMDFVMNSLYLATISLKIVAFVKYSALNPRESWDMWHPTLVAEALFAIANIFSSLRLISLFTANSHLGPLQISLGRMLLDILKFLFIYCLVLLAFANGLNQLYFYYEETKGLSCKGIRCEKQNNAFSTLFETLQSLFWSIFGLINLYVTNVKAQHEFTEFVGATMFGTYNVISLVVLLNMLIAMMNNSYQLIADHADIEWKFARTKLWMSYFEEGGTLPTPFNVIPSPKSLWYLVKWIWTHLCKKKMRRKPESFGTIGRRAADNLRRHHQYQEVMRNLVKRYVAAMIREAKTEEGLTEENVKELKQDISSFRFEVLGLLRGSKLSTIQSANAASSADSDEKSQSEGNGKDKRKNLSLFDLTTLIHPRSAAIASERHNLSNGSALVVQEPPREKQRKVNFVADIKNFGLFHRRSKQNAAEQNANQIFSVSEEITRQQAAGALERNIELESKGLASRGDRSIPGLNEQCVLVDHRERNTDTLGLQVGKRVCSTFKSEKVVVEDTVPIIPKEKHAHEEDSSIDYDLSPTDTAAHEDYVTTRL
Sequence of Short transient receptor potential channel 6 (Mus musculus) (Q61143 whole entry, looked up): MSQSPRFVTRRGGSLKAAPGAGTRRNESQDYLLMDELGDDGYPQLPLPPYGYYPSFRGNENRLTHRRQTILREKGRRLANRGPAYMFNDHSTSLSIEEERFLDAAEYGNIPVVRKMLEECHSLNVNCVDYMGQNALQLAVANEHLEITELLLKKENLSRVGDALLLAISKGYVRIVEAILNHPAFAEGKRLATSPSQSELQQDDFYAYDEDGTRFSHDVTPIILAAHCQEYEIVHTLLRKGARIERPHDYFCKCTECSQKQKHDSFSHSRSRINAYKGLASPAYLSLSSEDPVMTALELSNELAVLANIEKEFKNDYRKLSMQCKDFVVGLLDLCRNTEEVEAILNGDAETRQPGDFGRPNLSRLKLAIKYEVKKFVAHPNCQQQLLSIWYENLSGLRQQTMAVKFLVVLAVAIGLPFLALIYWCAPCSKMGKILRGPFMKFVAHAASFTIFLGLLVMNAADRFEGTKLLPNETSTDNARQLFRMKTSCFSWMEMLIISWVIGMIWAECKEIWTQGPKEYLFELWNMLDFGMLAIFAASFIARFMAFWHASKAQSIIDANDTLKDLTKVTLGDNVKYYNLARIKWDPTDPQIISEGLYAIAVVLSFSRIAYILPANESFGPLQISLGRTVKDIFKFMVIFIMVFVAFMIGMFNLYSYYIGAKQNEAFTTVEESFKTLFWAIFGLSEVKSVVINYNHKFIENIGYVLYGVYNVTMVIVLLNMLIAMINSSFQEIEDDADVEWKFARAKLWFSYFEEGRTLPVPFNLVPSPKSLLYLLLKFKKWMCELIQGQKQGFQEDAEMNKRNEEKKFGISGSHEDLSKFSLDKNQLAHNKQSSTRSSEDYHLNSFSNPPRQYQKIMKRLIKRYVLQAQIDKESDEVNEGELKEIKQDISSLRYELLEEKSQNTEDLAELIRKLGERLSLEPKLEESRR

Cc1ccccc1OCC(O)Cn1c(=N)n(Cc2ccccc2)c2ccccc21 (stereo not given)
active: activation [1] 70% | inhibition [5] 84% | inhibition [8] 39.5% | activation [9] 52.5% | activation [11] 9.48% | inhibition [12] 38% | activation [14] 18.7%
inactive: outcome [2] | outcome [3] | outcome [4] | outcome [6] | outcome [7] | outcome [10] | outcome [13] | outcome [15]

O=C(N/N=C/c1cccnc1)c1ccccc1OCc1ccc(Cl)cc1
active: inhibition [5] 98% | inhibition [6] 48% | inhibition [12] 42.7%
inactive: outcome [1] | outcome [2] | outcome [3] | outcome [4] | outcome [7] | outcome [8] | outcome [9] | outcome [10] | outcome [11] | outcome [13] | outcome [14] | outcome [15]

C/C=C(\C)CN1CCC(n2nccc2NC(=O)CCc2ccccc2)CC1
inactive: outcome [1] | outcome [2] | outcome [3] | outcome [4] | outcome [7] | outcome [8] | outcome [10] | outcome [11] | outcome [12] | outcome [13] | outcome [14] | outcome [15]
active: inhibition [5] 97% | inhibition [6] 86% | activation [9] 58.5%

CN(C)C(CNC(=O)c1ccc(C(F)(F)F)cc1)c1ccco1 (stereo not given)
inactive: outcome [2] | outcome [3] | outcome [4] | outcome [7] | outcome [8] | outcome [10] | outcome [11] | outcome [12] | outcome [13] | outcome [14] | outcome [15]
active: activation [1] 55% | inhibition [5] 96% | inhibition [6] 92% | activation [9] 28.5%

O=C(NC(=S)NNC(=O)c1ccco1)c1ccc(Br)cc1
inactive: outcome [2] | outcome [3] | outcome [4] | outcome [5] | outcome [6] | outcome [7] | outcome [8] | outcome [10] | outcome [12] | outcome [13] | outcome [14] | outcome [15]
active: activation [1] 149% | activation [9] 32.5% | activation [11] 22.9%

CCc1ccc(C(CNc2nc(C(F)(F)F)nc3ccccc23)N(C)C)cc1 (stereo not given)
inactive: outcome [1] | outcome [2] | outcome [3] | outcome [4] | outcome [5] | outcome [6] | outcome [7] | outcome [8] | outcome [9] | outcome [10] | outcome [11] | outcome [12] | outcome [13] | outcome [14] | outcome [15]

CCn1c(SCC(=O)c2cc(C)n(CC3CCCO3)c2C)nc2ccccc21 (stereo not given)
active: inhibition [5] 69% | activation [9] 65%
inactive: outcome [1] | outcome [2] | outcome [3] | outcome [4] | outcome [6] | outcome [7] | outcome [8] | outcome [10] | outcome [11] | outcome [12] | outcome [13] | outcome [14] | outcome [15]
